This passage reports PBM binding z-score results from the supplement of paper PMC6555819.

Experiment in all cases: PBM binding z-score (relative to random genomic background probes); higher = stronger binding; sequences stand for … in GC…GCGATTGACAGCGTAGAATGAAGG
The test system of assay [1] is FXR:RXRa (NR concentration 270 nM, RXRa partner concentration 90 nM). An outline of the steps: (§1)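 Regression normalization was applied to scanned fluorescence from custom Agilent 4×180K protein-binding microarrays. Before scanning, arrays were incubated 1 h with ligand-free nuclear receptor dimers, and binding was detected with antibodies against each partner (one per run). Binding z-scores use the random background probes as reference.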

Assay [2] deals with LXRa:RXRa (NR concentration 270 nM, RXRa partner concentration 90 nM). An outline of the steps:
as §1

In assay [3] the test system is LXRa homodimer (NR concentration 270 nM). An outline of the steps: as §1
For assay [4], the system named is LXRb:RXRa (NR concentration 270 nM, RXRa partner concentration 90 nM). An outline of the steps: as §1
Assay [5] has as its system LXRb homodimer (NR concentration 270 nM). The essentials:
as §1

In assay [6] the test system is PPARa:RXRa (NR concentration 270 nM, RXRa partner concentration 90 nM). An outline of the steps: as §1
Assay [7] relates to PPARg:RXRa (NR concentration 180 nM, RXRa partner concentration 90 nM). An outline of the steps:
as §1

Assay [8] deals with PPARg:RXRa 270nM:90nM, anti-RXR (NR concentration 270 nM, RXRa partner concentration 90 nM). An outline of the steps: as §1
The test system of assay [9] is PPARg:RXRa 30nM:10nM, anti-RXR (NR concentration 30 nM, RXRa partner concentration 10 nM). The essentials:
as §1

In assay [10] the test system is PPARg:RXRa 90nM:30nM, anti-RXR (NR concentration 90 nM, RXRa partner concentration 30 nM). The essentials:
as §1

Assay [11] relates to PPARg:RXRa DBDmut IVT, anti-RXR (DBD mutation: RXRa K156A/R161A, NR concentration 270 nM, RXRa partner concentration 90 nM). The essentials: as §1
The test system of assay [12] is PPARg:RXRa IVT, anti-PPARg (NR concentration 270 nM, RXRa partner concentration 90 nM). An outline of the steps:
as §1

The test system of assay [13] is PPARg DBDmut:RXRa IVT, anti-PPARg (DBD mutation: PPARg1 K132A/R137A, NR concentration 270 nM, RXRa partner concentration 90 nM). An outline of the steps: as §1
For assay [14], the system named is PPARg DBDmut IVT, anti-PPARg (DBD mutation: PPARg1 K132A/R137A, NR concentration 270 nM). The essentials:
as §1

The subject of assay [15] is PPARg homodimer (NR concentration 180 nM). An outline of the steps:
as §1

The subject of assay [16] is PXR:RXRa (NR concentration 270 nM, RXRa partner concentration 90 nM). The essentials: as §1
Assay [17] deals with PXR homodimer (NR concentration 270 nM). An outline of the steps:
as §1

Assay [18] concerns RARa:RXR (NR concentration 270 nM, RXRa partner concentration 90 nM). The essentials:
as §1

Assay [19] relates to RARa homodimer (NR concentration 270 nM). The essentials: as §1
The subject of assay [20] is RARb:RXRa (NR concentration 270 nM, RXRa partner concentration 90 nM). The essentials: as §1

In the case of ATCTCAAGGTAAGACTCAGTTCAGTGAAGAACGC, the PBM binding z-score in [1] worked out at 0.749; in assay [2], 0.642; in assay [3], 0.594; in assay [4], 0.258; in [5], 0.655; in [6], 0.216. Further, the PBM binding z-score worked out at 0.033 in assay [7]; 0.104 in assay [8]; 0.217 in [9]; 0.104 in assay [10]; 0.2 in assay [11]; 0.426 in assay [12]. The PBM binding z-score was 0.753 in [13]; 0.498 in assay [14]; 0.782 in assay [15]; 1.47 in assay [16]; 1.54 in assay [17]; 0.694 in assay [18]. Besides, the PBM binding z-score in assay [19] amounted to 1.1; in [20], 0.614.

Turning to GCTCGGCGGACAAGGTCAGAGCTTTGTCCGTAGA, the PBM binding z-score in assay [1] was 1.19; in assay [2], 1.42; in assay [3], -0.598; in assay [4] it was 0.784; in assay [5], -1.28; in [6], 2.03. Also, the PBM binding z-score in assay [7] was -0.519; in assay [8], 0.435; in assay [9] it was -0.807; in [10], -0.297; in assay [11], -0.55; in assay [12] it was 0.128. The PBM binding z-score in assay [13] is -1.6; in assay [14], -1.83; in [15], -0.129; in [16] it was 1.55; in assay [17], -0.547; in assay [18] it was 1.95. In addition, the PBM binding z-score in assay [19] was -0.932; in assay [20], 2.81.

As for ATCTGTAGGTTACATCCGGGTCATTCAGGCTATG, the PBM binding z-score in assay [1] was found to be 1.94; in assay [2], 4.67; in assay [3], 1.97; in [4] it was 2.81; in assay [5], 1.35; in assay [6], 3.22. Moreover, the PBM binding z-score in [7] stood at 1.98; in [8], 2.56; in assay [9], 0.963; in assay [10] it was 1.83; in [11], 3.84; in assay [12], 4.04. In addition, the PBM binding z-score came to 1.35 in assay [13]; 1.89 in assay [14]; 1.96 in assay [15]; 3.52 in [16]; 1.9 in [17]; 3.18 in [18]. The PBM binding z-score in [19] is 0.982; in assay [20] it was 2.34.

In the case of CGTCCAAGGTCAGCAGGTCAGTGTAAGCGACGTG, the PBM binding z-score in assay [1] is 5.5; in assay [2], 4.05; in assay [3], 0.506; in assay [4], 3.05; in [5], -0.03; in assay [6], 4.91. Besides, the PBM binding z-score turned out to be 4.14 in assay [7]; 4.68 in assay [8]; 1.12 in assay [9]; 3.01 in [10]; 2.97 in assay [11]; 3.67 in assay [12]. Further, the PBM binding z-score in assay [13] is -0.32; in assay [14], -0.582; in assay [15], 2.97; in [16] it was 3.74; in [17] it was 0.447; in assay [18], 5.09. The PBM binding z-score in assay [19] stood at 1.36; in assay [20], 5.35.

For CCTATTAGTTGACCCTAAGGGCAACCGAAGCTCG, the PBM binding z-score in [1] is 4.38; in assay [2], 3.57; in assay [3] it was 1.02; in assay [4] it was 3.56; in assay [5], 1.04; in assay [6], 4.53. Also, the PBM binding z-score in assay [7] was determined as 1.6; in assay [8], 3.34; in assay [9], 0.981; in assay [10] it was 2.19; in assay [11], 0.775; in assay [12], 1.82. Moreover, the PBM binding z-score is 0.412 in assay [13]; 0.556 in assay [14]; 3.19 in assay [15]; 4.25 in assay [16]; 1.16 in [17]; 4.62 in assay [18]. Besides, the results for the PBM binding z-score in assay [19] and in assay [20] were 2.32 and 2.93, respectively.

For ATCTCTAGTTAACAAGTTCAGTGAAAGAGAGGAC, the PBM binding z-score in assay [1] stood at 0.682; in assay [2], 1.12; in assay [3], 0.782; in [4], 0.883; in assay [5], 1.22; in [6], 0.724. Further, the PBM binding z-score turned out to be 0.29 in [7]; 0.54 in assay [8]; 0.48 in [9]; 0.596 in assay [10]; 0.0329 in [11]; 0.697 in assay [12]. Besides, the PBM binding z-score stood at 1.35 in [13]; 1.03 in assay [14]; 0.961 in assay [15]; 1.81 in assay [16]; 2.1 in [17]; 0.902 in [18]. For the same sequence, the figures for the PBM binding z-score in assay [19] and in assay [20] were 1.15 and 1.49, respectively.
